Results from the supplement of paper PMC6555819.

These sequences were tested on VDR:RXRa (NR concentration 270 nM, RXRa partner concentration 90 nM) (assay: PBM binding z-score (relative to random genomic background probes); higher = stronger binding; sequences stand for … in GC…GCGATTGACAGCGTAGAATGAAGG).
Description: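 Protein-binding microarray (Agilent 4x180K custom design, double-stranded 60-nt probes: 5' GC cap, 34-nt variable region, 24-nt constant primer region; full probe sequence given). Purified or IVT nuclear receptor:RXRα heterodimers (3:1 NR:RXRα, mostly 270:90 nM) or homodimers were incubated for 1 h in PBS with 2% milk and no ligand, then detected with Alexa488 antibodies. Fluorescence from o1-orientation probes (~5 replicates averaged) was converted to z-scores against 500 random hg19 background probes. Variable regions are seed direct-repeat (DR0–DR5) sites, all their single-nucleotide variants and half-site ablations.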

Row | Sequence | PBM binding z-score
1 | GATATAGGGTCAGCTAGAGGCCAGAGTATGGAAA | 3.42
2 | TGTCAAAGTTCAAAGGTTACGTAAGTATCCACAC | 6.4
3 | CGTCCAAGGACAATGCTAGGTCAGTGAAAGCATT | 0.294
4 | AGAATGGGGTTATACGTAGATCAGGGAAGAAAGT | 3.03
5 | CCTACTGGGCCATTCAGAGGTCAATGATCATATG | 3.4
6 | TAGCCTAGGTCATTCAGGGGCCAGCATAGAAAGC | 2.97
7 | TGTCAATGTTCAAAGGTAACGTAAGTATCCACAC | 0.373
8 | CAAACTAGGTCACAAAAGGTCAAAGTCGAATGAC | 6.51
9 | CGTCAAAGTTCAACTGAGGTAACGTAAAGCACGC | 5.16
10 | AATACAGGGTGACTAGGCCAGAGTAGGTACGAAT | 0.257
11 | GCTGCTAGGTCAACTGATGGCCAGCTAAAGCTCG | 1.14
12 | CCTTACGGGTAACGAGGTTATAGCACGACGAGCG | 1.38
13 | CCTACTGGGCCAAAAAGGTCATTGATGCCGATAA | 4.83
14 | ATCGAAAGGTCGACGCGGTGAGTATACACCGTTT | 3.04
15 | ATCGAAAGGTCGTGAGGTAAGTATACAGAAAGGC | 3.44
16 | CCTACTGGGCCAAAGAGGTCATTGATGCCGATAA | 5.68
17 | ATCGAAAGGTCGAAGGTGAGCATACCCACCCGAA | 2.63
18 | ATTTGTAGGTTACATCCGGGTCATTCAGGCTATG | 4.68
19 | CCTACTGGGCCATTCAGAGGGCATTGATCATATG | 0.0939
20 | CCTCGGAGGTCAACAGGAGGTCAGAGCTGCCAGA | 6.19
